M1 ag = activates the M1 muscarinic receptor; CHO-M1 cells, Fluo-4 calcium fluorescence, agonist mode; hits give high values; B-score at 10 µM; 64,000 tested, 3% active;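 active = fluorescence rise, raw or as B-score row- and column-corrected plate score, outside the 99.7% band of its plate's samples, either direction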
Htt clearance = mutant huntingtin protein clearance; HeLa Exon1htt(103Q)mCFP, aggregate imaging; zero = plate's median compound well; inhibition, % at 1.5 µM; 47,000 tested, 0.42% active; AID 853;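 active = inhibition of aggregate fluorescence above about 70%, also judged a hit by eye on the cell image, limit read from the data, passing the limit was not always enough; inconclusive = no rule stated for this call; inactive = not judged a hit on image review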;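 note: cells exposed to compound for three days before fixation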
WNV NS2B-NS3 inh = inhibitors of West Nile virus NS2B-NS3 protease. P06935. WNV NS2B-NS3 protease, fluorogenic substrate Ex360/Em465; hits give low values. z-score (test concentration not listed). 65,000 tested, 0.18% active. AID 577; in the data active = z-score below about -3
M1 antag = antagonists of rat M1 muscarinic receptor; CHO-M1 cells, Fluo-4 calcium, ACh EC80 antagonist mode; hits give low values; B-score at 10 µM; 64,000 tested, 3.4% active;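 active = calcium fluorescence response, raw or row-and-column corrected B-score, differing from the plate sample mean either way at a set confidence level, mostly lower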
Target sequence (P08482 whole entry, looked up): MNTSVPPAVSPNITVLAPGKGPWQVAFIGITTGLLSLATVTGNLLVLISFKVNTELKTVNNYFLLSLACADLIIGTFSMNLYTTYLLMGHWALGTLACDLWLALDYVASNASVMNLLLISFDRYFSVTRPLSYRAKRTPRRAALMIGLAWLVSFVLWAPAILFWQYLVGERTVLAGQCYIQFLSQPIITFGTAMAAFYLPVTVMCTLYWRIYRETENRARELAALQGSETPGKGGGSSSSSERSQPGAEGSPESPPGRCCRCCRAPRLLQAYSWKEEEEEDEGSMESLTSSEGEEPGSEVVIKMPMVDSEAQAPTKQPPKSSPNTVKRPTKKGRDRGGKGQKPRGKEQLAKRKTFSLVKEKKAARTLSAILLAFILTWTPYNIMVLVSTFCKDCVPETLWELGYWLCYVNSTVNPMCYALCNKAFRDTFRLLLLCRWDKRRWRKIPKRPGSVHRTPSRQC
D1 mod = allosterically modulates the human D1 dopamine receptor. P21728. HEK293 D1, CRE-luciferase, dopamine EC30 potentiation; actives deviate in either direction. B-score at 10 µM. 58,000 tested, 5.9% active. AID 641;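 active = luminescence count or its row- and column-corrected plate score outside the 99.7% band of the plate's sample wells, on either side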
M1 ag confirm = rat M1 muscarinic agonism, confirmation; shares compounds with M1 ag; CHO-M1 cells, Fluo-4 calcium fluorescence, agonist mode; actives lie on both sides; fluorescence change (max-min) at 10 µM; 1,700 tested, 19% active; AID 1488;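 active = fluorescence change differs from the solvent-only DMSO control mean at a set confidence level in both duplicate runs; inconclusive = differs from solvent-only control mean in just one of two runs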;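 note: an EC20 dose of acetylcholine follows compound addition during the same imaging run; raw fluorescence intensity difference in instrument units with no normalization to controls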
M4 agonist ctr = rat M4 muscarinic agonism, M1 counter-screen | 1,700 tested, 9% active | shares compounds with M1 ag | fluorescence change (max-min) at 10 µM | CHO M4/Gqi5 cells, Fluo-4 calcium fluorescence, agonist mode; actives lie on both sides | AID 1741;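 active = fluorescence change differing from the plate's solvent-only control wells at 99.7% confidence in both duplicates, whether higher or lower; inconclusive = differs from solvent controls in only one of two duplicates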
* hit, by the source's call; ? = inconclusive; / = not tested or not shown. Rows were chosen to be rich in hits. Some 8.9% of all compounds tested hit in one or more screens of this group.

SMILES | M1 ag | Htt clearance | WNV NS2B-NS3 inh | M1 antag | D1 mod | M1 ag confirm | M4 agonist ctr
Cc1csc2nc(=O)c3ccccc3n12 | -0.65 | -23.8 | -2.52 | 0.399 | 0.117 | / | /
COc1cc2[nH]c(=O)n(CCCCCC(=O)N3CCN(c4ccccc4)CC3)c(=O)c2cc1OC | 2.82* | / | / | -1.76 | / | -6.82 | -12.5
N#CCC(=O)N1CCCCCC1 | 0.124 | -83.5 | 2.48 | 0.145 | -0.483 | / | /
Cc1ccc(S(=O)(=O)NCCC(=O)NCc2ccc3c(c2)OCO3)cc1C | -0.491 | -15.9 | 1 | -0.613 | 1.29 | / | /
Cc1c(C(=O)N2CCN(c3ccccc3F)CC2)sc2ncn(CC(=O)N3CCOCC3)c(=O)c12 | 3.68* | / | 0.78 | -0.00887 | 0.456 | -14.6 | ?
COc1cccc(-c2cc(N)nn2C(=O)Nc2ccc(Cl)cc2)c1 | -0.0592 | -108.7 | 0.43 | 0.875 | 0.112 | / | /
CCOC(=O)C1=C(O)CSC1=Nc1ccc(Cl)cc1 | 3.75* | / | -0.39 | 1.33 | 1.04 | ? | ?
CCN=C(NCC)SC1CC(=O)N(c2ccccc2)C1=O (stereo not given) | 10.1* | -65.8 | 0.69 | -2.08 | -1.29 | -10.6 | -27.6
COc1ccccc1NC(=O)c1nc[nH]c1C(=O)Nc1ccccc1OC | -0.167 | / | -0.14 | 0.53 | 0.838 | / | /
Cc1cc(C)n(-c2ncnc3sc(C)c(C)c23)n1 | 4.95* | / | 0.38 | 1.78 | / | -12.6 | -40.8
CC1(C)c2ssc(=S)c2-c2ccccc2N1C(=O)c1ccco1 | 0.552 | 8.0 | 2.26 | 0.208 | -0.921 | / | /
Cc1[nH]nc2c1C(CCc1ccccc1)C(C#N)=C(N)O2 (stereo not given) | -0.0575 | / | 0.5 | 0.245 | / | / | /
CC(=O)N1CCC(N(CCCOC(C)C)C(=O)Nc2ccc(Cl)cc2)CC1 | -0.0842 | / | 0.89 | 0.17 | / | / | /
CCOC(=O)Cc1csc(SCC(=O)c2c(N)n(CC(C)C)c(=O)n(C)c2=O)n1 | 8.91* | -0.2 | -0.06 | -2.92* | -3.88* | -2.62 | 13.8
Cc1cn(-c2ccc(Br)cc2)[nH]c1=O | 2.13* | / | 1.2 | 0.754 | 0.0519 | -18.3 | ?
O=C(OCc1nnc(-c2ccccc2)o1)c1cn(-c2ccccc2)nc1-c1ccccc1 | -0.359 | / | 0.6 | -0.18 | / | / | /
O=C(O)CSc1nnc(CNc2ccccc2Cl)n1-c1ccccc1 | 84.3* | -15.0 | -1.24 | 3.01* | -0.318 | ? | -65.7
COc1ccccc1NC(=O)C1=C(C)Nc2nc(-c3cccs3)nn2C1c1cccc(O)c1 (stereo not given) | 8.45* | / | -0.64 | -1.28 | 0.606 | ? | ?
COc1ccccc1/C=C/C(=O)c1c2c(c(C)[nH]c1=O)CCCC2 | / | 17.4 | / | / | / | / | /
CC(C)n1c(SCC(=O)Nc2nc3c(s2)CCCC3)nc2c1c(=O)n(C)c(=O)n2C | / | 48.1 | / | / | / | / | /
CCc1cc2c(-c3ccccc3)cc(=O)oc2c(CN2CCOCC2)c1O | 15.3* | 2.9 | -0.75 | -0.936 | 2.44 | 42.4 | 17.2
O=C(Nc1ccc2c(c1)OCO2)C1Cc2ccccc2CN1S(=O)(=O)c1cccs1 (stereo not given) | 5.54* | 1.7 | 0.74 | -1.16 | / | -0.255 | -21.5
CCOC(=O)c1c(NC(=O)Cn2nnc(-c3ccc(Cl)cc3)n2)sc(CC)c1C | / | 34.8 | / | / | / | / | /
Cc1cccc(-n2ncc3c(N4CCOCC4)ncnc32)c1 | 1.04 | / | 0.22 | 1.75 | / | / | /
O=C(CS(=O)(=O)Cc1ccccc1)N1CCc2ccccc21 | 23* | 23.0 | -0.02 | -0.132 | 1.26 | -9.16 | -29.2
Cc1c(Nc2nc3ccccc3nc2N2CCN(c3ccccc3)CC2)c(=O)n(-c2ccccc2)n1C | 3.57* | -18.4 | -1 | -0.607 | -0.432 | -7.75 | -10.8
CCOc1ccccc1NC(=O)C1CCN(S(=O)(=O)c2cccc3cccnc23)CC1 | 1.67 | / | -1.73 | 0.0856 | 1.54 | / | /
O=C(CSc1nnnn1C1CC2CCC1C2)Nc1ccnc2ccccc12 (stereo not given) | 18.7* | / | -0.74 | -2.07* | -2.31 | 12.1 | -1.3
CC(C)Nc1nc(NC(C)C)nc(C(N)=O)n1 | -0.551 | -4.9 | -0.49 | 0.0839 | 2.96 | / | /
CCOC(=O)C1CCN(c2c(NC3CCCc4ccccc43)c(=O)c2=O)CC1 (stereo not given) | 0.364 | -27.5 | -0.54 | 0.039 | 0.0205 | / | /

Source: PubChem
